PubChem BioAssay (NCATS)
Unmarked numbers belong to inactive results. Records with an inconclusive call do not appear. Active and inactive are the calls of the source. Unless noted, calls follow the shape of the dose curve; as a rule, active = well fitted curve in either direction with a large enough effect (not every such curve was filed as active); inconclusive = small, poorly fitted or top-dose-only effect, or another doubt; inactive = flat fitted curve, though single readings scatter.

Tests used:
[1] = biological target: Lysosomal acid glucosylceramidase (Homo sapiens) (UniProt P04062); assay: Glucocerebrosidase-p2 (AID 348; in the data active = potency below about 10 µM; also: potency is read from the fitted curve at half-maximal effect); conditions: purified GBA, blue fluorogenic substrate, 40 min
In short: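 Compounds titrated from 0.6 nM upwards against 0.2 nM enzyme in pH 5.9 citric acid/KH2PO4, taurocholate, tween-20; blue fluorogenic substrate 80 uM, 40 min room temperature, stopped and read Ex 365/Em 440 for AC50.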

[2] = AP1 Signaling Pathway (AID 357); conditions: ME-180 AP-1-bla reporter, EGF-induced, beta-lactamase ratio, 5 h; at 7.69 µM (top of the series) unless noted; also: % is scaled to controls: 0 for no effect and ±100 for the full control effect
In short: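 AP-1-bla ME-180 cells with beta-lactamase reporter under AP-1 response element, stimulated with EC50 EGF; compounds titrated, 5 hours at 37 degrees Celsius. CCF4 read at 460/530 nm ratio; positive and negative modulators judged by AC50.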

[3] = NFAT Signaling Pathway (AID 444); conditions: Jurkat NFAT-bla M1, carbachol, beta-lactamase ratio, 5 h; at 7.69 µM (top of the series) unless noted;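 also: carbachol stimulus at about its EC50 of 1 µM final; % is scaled to controls: 0 for no effect and ±100 for the full control effect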
In short: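 Jurkat cells carrying an NFAT-driven β-lactamase reporter and co-transfected muscarinic M1 receptor were treated with compound plus carbachol (1 uM final, an EC50 level) for 5 h at 37 °C. CCF4 loading followed for 1 h at RT; 460/530 nm ratio gave %activity.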

[4] = Stat Signaling Pathway (AID 446); conditions: ME-180 SIE beta-lactamase reporter, IL-6 stimulated, 5 h; at 7.69 µM (top of the series) unless noted;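 also: ME-180 cervical cancer cells given 40 pM IL-6 alongside compound; SIE-controlled beta-lactamase reporter measured as 460/530 nm FRET emission ratio; % is scaled to controls: 0 for no effect and ±100 for the full control effect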
In short: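 Screening format detects activators and inhibitors alike: ME-180 SIE-bla cells stimulated at 40 pM IL-6 for 5 hrs with compound, then dual-emission beta-lactamase read at 405 nm excitation.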

[5] = biological target: Glucocorticoid receptor (Homo sapiens) (UniProt P04150); assay: GR-EFC Redistribution (AID 451; calls by dose curve; also: potency is read from the fitted curve at half-maximal effect); conditions: CHO-K1 GR-EFC translocation, beta-gal luminescence, 2 h
In short: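 CHO-K1 cells stably expressing nuclear-localized β-gal enzyme acceptor and GR fused C-terminally to the enzyme donor fragment; ligand-driven nuclear translocation restores β-gal by complementation. Compounds titrated up to 46 uM final, 2 h at 37 °C; luminescence read.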

[6] = biological target: Mitogen-activated protein kinase 10 (Mus musculus) (UniProt Q61831); assay: JNK3 AlphaScreen Assay (AID 530); conditions: JNK3 lysate, c-Jun phosphorylation; series mostly up to 57.1 µM;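 also: kinase came from lysate of stimulated human HepG2 cells; signal reports phosphorylation of biotinylated GST-cJun 1-79 at Ser73 with 10 µM ATP; % is scaled to controls: 0 for no effect and ±100 for the full control effect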
In short: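 Inhibitors reduce antibody binding to phosphorylated biotin-cJun, lowering AlphaScreen luminescence. Lysates from HepG2 cells pre-activated by IL-1beta plus TNF-alpha supplied JNK3; compounds were titrated.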

[7] = biological target: 3',5'-cyclic-AMP phosphodiesterase 4B (Homo sapiens) (UniProt Q07343); assay: qHTS Assay for Inhibitors of PDE-IV (AID 607; active = well fitted activation curve with a large enough effect in the main read-out, with a control signal flat, not every such curve was filed as active; also: % of control where 0% means no effect); conditions: HEK293 ACTOne CNG channel cells, membrane potential fluorescence; series mostly up to 22.9 µM
In short: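 The readout is membrane depolarisation from a cAMP-sensing CNG channel, detected with a potential dye at ex 535/em 590. Cells were HEK293-derived (endogenous PDE-IV) at 1000 cells/well, titrated up to 22.9 uM final.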

[8] = Primary qHTS for small molecule stabilizers of the endoplasmic reticulum resident proteome: Secreted ER Calcium Modulated Protein (SERCaMP) assay (AID 1508630; active = well fitted curve in the direction sought with a large enough effect; an effect the other way counts as inactive or inconclusive; also: % is scaled to controls: 0 for no effect and ±100 for the full control effect); conditions: SH-SY5Y GLuc-SERCaMP (Gaussia luciferase released on ER calcium loss) secretion, thapsigargin, luminescence; series mostly up to 38.4 µM
In short: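 GLuc-SERCaMP-expressing SH-SY5Y cells, pretreated 16 h with compound, are challenged with thapsigargin to empty ER calcium stores; after 4 h, coelenterazine is added directly to the medium and luminescence is imaged.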

[9] = biological target: Cytochrome P450 2C9 (Homo sapiens) (UniProt P11712); assay: qHTS Assay for Inhibitors and Substrates of Cytochrome P450 2C9 (AID 883; active = well fitted curve in the direction sought with a large enough effect; an effect the other way counts as inactive or inconclusive; also: % is scaled to controls: 0 for no effect and ±100 for the full control effect; nearly all actives have a fitted effect of over 60% in size); conditions: recombinant CYP2C9, luciferin-H luminescence, 60 min; series mostly up to 57.1 µM
In short: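 CYP2C9 deoxyluciferin hydroxylation, 37C, 60 min with NADPH regeneration; 10nM enzyme, 100uM Luciferin-H (KM). Glo detection reagent stopped reaction; luminescence normalized to sulphaphenazole (57uM) full inhibition.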

[10] = biological target: Cytochrome P450 2C19 (Homo sapiens) (UniProt P33261); assay: qHTS Assay for Inhibitors and Substrates of Cytochrome P450 2C19 (AID 899; active = well fitted curve in the direction sought with a large enough effect; an effect the other way counts as inactive or inconclusive; also: % is scaled to controls: 0 for no effect and ±100 for the full control effect; nearly all actives have a fitted effect of over 60% in size); conditions: recombinant CYP2C19, luciferin-H EGE luminescence; series mostly up to 57.1 µM
In short: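 In 50mM KPO4, the reaction held 5nM enzyme and KM-level (10uM) Luciferin-H EGE; it ran 60 min at 37C after NADPH regeneration and a 10 min compound preincubation. Luminescence values were scaled to 57uM ketoconazole as complete inhibition.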

[11] = biological target: Cytochrome P450 3A4 (Homo sapiens) (UniProt P08684); assay: qHTS Assay for Inhibitors and Substrates of Cytochrome P450 3A4 (AID 884; active = well fitted curve in the direction sought with a large enough effect; an effect the other way counts as inactive or inconclusive; also: % is scaled to controls: 0 for no effect and ±100 for the full control effect; nearly all actives have a fitted effect of over 50% in size); conditions: recombinant CYP3A4, Luciferin-PPXE luminescence; series mostly up to 57.1 µM
In short: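 20 nM human CYP3A4 with 25 uM Luciferin-PPXE (at KM) in 200 mM KPO4, preincubated 10 min with compound; NADPH regeneration started a 60 min RT reaction. Luciferin detected by luminescence, normalized to 57 uM ketoconazole as full inhibition.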

[12] = biological target: Cytochrome P450 3A4 (Homo sapiens) (UniProt P08684); assay: qHTS Assay for Activators of Cytochrome P450 3A4 (AID 885; active = well fitted curve in the direction sought with a large enough effect; an effect the other way counts as inactive or inconclusive; also: nearly all actives have a fitted effect of over 65% in size; also: potency is read from the fitted curve at half-maximal effect); conditions: recombinant CYP3A4, Luciferin-PPXE luminescence, 60 min; series mostly up to 57.1 µM
In short: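 Steps: enzyme/substrate mix dispensed; compound added, 10 min RT; NADPH regeneration solution added, 60 min RT; luciferin detection buffer stops reaction; 20 min later luminescence measured.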

[13] = qHTS Assay for Identification of Small Molecule Agonists for Hypoxia Response Element Signaling Pathway (AID 914; active = well fitted activation curve with a large enough effect in the signal ratio, with a control signal flat, not every such curve was filed as active; the % refers to the signal ratio; also: % of control where 0% means no effect); conditions: ME-180 (cervical carcinoma) HRE-bla reporter, beta-lactamase ratio, CoCl2, 17 h; activation: stronger effect = higher value
In short: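 HRE-bla ME-180 cells with beta-lactamase reporter under hypoxia response element, compounds with EC50 CoCl2 for 17 hours at 37 C. CCF4 substrate, 460nm/530nm emission ratio gave %Activity; AC50 from titration series.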

Sequence of Cytochrome P450 3A4 (Homo sapiens) (P08684 whole entry, looked up): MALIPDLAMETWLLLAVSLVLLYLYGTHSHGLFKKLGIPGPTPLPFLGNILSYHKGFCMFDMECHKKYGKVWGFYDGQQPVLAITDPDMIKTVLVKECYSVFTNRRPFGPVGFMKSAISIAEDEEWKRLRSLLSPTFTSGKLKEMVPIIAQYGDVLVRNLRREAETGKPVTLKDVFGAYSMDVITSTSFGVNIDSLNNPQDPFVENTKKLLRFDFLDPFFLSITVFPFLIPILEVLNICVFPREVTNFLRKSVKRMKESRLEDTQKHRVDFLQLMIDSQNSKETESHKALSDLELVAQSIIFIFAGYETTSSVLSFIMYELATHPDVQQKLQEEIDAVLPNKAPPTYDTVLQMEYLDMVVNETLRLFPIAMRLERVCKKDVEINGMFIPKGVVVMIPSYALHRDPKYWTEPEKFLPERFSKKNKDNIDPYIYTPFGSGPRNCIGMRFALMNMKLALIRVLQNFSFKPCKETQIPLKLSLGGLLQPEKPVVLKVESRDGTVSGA
Sequence of Glucocorticoid receptor (Homo sapiens) (P04150 whole entry, looked up, the tested form may be a part): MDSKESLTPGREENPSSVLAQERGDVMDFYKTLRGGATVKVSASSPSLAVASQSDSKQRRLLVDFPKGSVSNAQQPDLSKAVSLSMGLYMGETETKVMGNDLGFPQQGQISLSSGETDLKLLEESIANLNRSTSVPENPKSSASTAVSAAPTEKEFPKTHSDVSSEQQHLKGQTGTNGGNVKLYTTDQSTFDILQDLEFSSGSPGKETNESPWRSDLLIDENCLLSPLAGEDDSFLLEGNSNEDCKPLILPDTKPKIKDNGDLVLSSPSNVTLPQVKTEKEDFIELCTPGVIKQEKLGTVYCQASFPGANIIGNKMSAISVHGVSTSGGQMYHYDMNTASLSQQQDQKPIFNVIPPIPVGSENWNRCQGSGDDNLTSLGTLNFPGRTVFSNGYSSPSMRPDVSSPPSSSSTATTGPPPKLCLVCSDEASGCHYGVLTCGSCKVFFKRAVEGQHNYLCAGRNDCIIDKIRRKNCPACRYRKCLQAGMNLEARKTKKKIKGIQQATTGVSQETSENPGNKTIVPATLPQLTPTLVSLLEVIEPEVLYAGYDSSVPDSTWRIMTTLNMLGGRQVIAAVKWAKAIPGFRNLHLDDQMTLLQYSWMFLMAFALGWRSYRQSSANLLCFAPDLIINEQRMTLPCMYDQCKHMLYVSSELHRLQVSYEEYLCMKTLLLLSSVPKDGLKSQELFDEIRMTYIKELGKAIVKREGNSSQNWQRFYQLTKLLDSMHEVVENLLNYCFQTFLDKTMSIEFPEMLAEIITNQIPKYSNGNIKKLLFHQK
Sequence of 3',5'-cyclic-AMP phosphodiesterase 4B (Homo sapiens) (Q07343 whole entry, looked up): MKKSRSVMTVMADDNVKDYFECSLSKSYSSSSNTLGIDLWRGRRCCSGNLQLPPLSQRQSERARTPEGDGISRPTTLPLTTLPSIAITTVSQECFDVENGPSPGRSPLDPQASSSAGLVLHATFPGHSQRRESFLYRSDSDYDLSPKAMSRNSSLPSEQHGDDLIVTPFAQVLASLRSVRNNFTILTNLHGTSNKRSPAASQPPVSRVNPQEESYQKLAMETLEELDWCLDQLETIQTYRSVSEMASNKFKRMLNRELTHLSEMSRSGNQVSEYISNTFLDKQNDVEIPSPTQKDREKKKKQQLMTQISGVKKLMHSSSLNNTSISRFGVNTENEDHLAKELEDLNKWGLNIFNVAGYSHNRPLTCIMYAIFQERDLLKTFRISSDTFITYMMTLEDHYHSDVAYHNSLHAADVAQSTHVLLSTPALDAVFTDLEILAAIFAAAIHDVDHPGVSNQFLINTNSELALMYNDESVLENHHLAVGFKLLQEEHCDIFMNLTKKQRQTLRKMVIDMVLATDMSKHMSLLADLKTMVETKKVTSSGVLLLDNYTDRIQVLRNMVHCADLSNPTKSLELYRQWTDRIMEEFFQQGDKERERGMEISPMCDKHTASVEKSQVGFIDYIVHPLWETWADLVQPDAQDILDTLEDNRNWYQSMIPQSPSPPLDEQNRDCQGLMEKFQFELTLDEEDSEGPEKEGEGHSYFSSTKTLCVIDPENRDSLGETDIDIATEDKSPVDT
Sequence of Lysosomal acid glucosylceramidase (Homo sapiens) (P04062 whole entry, looked up): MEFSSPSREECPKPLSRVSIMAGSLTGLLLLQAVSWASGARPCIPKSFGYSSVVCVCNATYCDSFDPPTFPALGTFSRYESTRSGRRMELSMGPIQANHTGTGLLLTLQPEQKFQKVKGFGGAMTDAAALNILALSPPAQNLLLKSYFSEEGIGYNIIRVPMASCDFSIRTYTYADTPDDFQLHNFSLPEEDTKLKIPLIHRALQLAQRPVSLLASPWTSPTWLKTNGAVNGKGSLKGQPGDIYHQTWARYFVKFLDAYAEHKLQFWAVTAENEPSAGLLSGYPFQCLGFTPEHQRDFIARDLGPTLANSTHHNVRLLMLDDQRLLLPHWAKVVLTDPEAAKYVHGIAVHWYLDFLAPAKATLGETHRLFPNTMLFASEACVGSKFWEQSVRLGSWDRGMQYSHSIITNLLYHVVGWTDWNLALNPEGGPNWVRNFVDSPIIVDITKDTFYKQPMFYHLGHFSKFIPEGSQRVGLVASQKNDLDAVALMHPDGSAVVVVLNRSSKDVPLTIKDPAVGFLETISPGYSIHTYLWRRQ
Sequence of Cytochrome P450 2C9 (Homo sapiens) (P11712 whole entry, looked up): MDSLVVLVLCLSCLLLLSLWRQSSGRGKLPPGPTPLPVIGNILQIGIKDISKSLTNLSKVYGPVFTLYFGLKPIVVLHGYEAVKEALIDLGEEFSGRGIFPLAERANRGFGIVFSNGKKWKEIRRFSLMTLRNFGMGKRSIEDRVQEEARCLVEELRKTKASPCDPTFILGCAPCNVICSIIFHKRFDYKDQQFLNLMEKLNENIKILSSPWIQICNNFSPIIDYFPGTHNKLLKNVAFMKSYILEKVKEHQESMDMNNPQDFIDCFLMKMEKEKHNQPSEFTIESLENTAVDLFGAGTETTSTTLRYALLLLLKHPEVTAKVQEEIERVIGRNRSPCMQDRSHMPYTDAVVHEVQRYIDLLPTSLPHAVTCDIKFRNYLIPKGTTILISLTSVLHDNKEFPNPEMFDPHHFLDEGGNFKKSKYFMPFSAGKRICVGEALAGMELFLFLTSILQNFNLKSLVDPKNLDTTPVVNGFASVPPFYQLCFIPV
Sequence of Cytochrome P450 2C19 (Homo sapiens) (P33261 whole entry, looked up): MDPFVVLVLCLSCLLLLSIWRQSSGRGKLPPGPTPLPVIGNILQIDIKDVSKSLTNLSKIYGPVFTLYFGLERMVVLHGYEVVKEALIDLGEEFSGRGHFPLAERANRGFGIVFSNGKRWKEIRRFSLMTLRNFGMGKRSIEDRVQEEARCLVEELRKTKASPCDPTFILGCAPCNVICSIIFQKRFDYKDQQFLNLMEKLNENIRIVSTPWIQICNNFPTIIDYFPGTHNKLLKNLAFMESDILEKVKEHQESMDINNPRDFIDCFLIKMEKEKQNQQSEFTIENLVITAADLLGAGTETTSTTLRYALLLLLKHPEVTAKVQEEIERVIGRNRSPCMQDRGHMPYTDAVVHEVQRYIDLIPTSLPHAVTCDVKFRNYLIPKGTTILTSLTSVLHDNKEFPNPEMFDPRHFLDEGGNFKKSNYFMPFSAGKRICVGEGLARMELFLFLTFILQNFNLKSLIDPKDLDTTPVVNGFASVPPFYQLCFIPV

Row | SMILES | Potency [1] | activity change, negative = inhibition [2] | activity change, negative = inhibition [3] | activity, negative = inhibition [4] | Potency [5] | Potency [6] | Potency [7] | outcome [8] | Potency [9] | Potency [10] | Potency [11] | Potency [12] | activation [13]
1 | O=C(c1ccncc1)N1CCC2(CCCN(c3ccc(-c4ccccc4)cc3)C2)CC1 | > 11.4 µM | -6.85% | 14.6% | -6.26% | > 46 µM | inactive | inactive | inactive | – | – | – | – | –
2 | CS(=O)(=O)N1CCC2(CC1)CN(c1ccc(-c3ccccc3)cc1)C2 | > 11.4 µM | -8.52% | -6.69% | -25.1% | > 46 µM | inactive | inactive | inactive | inactive | inactive | – | – | –
3 | O=C(c1ccco1)N1CCC2(CC1)CN(c1ncccn1)C2 | > 11.4 µM | -3.83% | 0.563% | 2.05% | > 46 µM | inactive | inactive | inactive | – | – | inactive | 15.8 µM (active) | –
4 | O=C(c1csnn1)N1CCC[C@@]2(CCN(Cc3ccccc3)C2)C1 | > 11.4 µM | -14.5% | 1.87% | -1.23% | > 46 µM | inactive | inactive | inactive | – | – | – | – | –
5 | COC(=O)N1CCC2(CCN(C(=O)Nc3ccc(OC)cc3)CC2)CC1 | > 11.4 µM | -1.58% | -8.6% | 3.42% | > 46 µM | inactive | inactive | inactive | – | – | – | – | –
6 | O=C(c1ccncc1)N1CCC[C@@]2(CCN(Cc3ccccc3)C2)C1 | > 11.4 µM | 1% | -11.7% | 7.78% | > 46 µM | inactive | inactive | inactive | – | – | – | inactive | –
7 | N#Cc1ccc(CN2CC[C@@]3(CCCN(C(=O)c4ccco4)C3)C2)cc1 | > 11.4 µM | 0.694% | -6.92% | 12.6% | > 46 µM | inactive | inactive | inactive | – | – | – | – | –
8 | O=C(Nc1cccc(F)c1)N1CCC2(CC1)CCN(C(=O)c1cccc(F)c1)CC2 | > 11.4 µM | -7.86% | 3.68% | -6.46% | > 46 µM | inactive | inactive | inactive | – | – | – | – | –
9 | O=C(c1csnn1)N1CCC2(CC1)CN(c1ncccn1)C2 | > 11.4 µM | 13.2% | 16.9% | 1.44% | > 46 µM | inactive | inactive | inactive | – | – | – | – | –
10 | COc1ncc2nc(C)c(=O)n(Cc3cccs3)c2n1 | > 11.4 µM | -2.91% | -7.05% | -7.75% | > 46 µM | inactive | inactive | inactive | – | – | – | – | –
11 | COc1ccc(C(=O)N2CCC3(CCCN(Cc4nccs4)C3)CC2)cc1 | > 11.4 µM | -4.03% | – | -4.62% | > 46 µM | inactive | inactive | inactive | – | – | – | inactive | –
12 | N#Cc1ccc(CN2CCCC3(CCN(C(=O)c4cnccn4)CC3)C2)cc1 | > 11.4 µM | -6.06% | – | -1.62% | > 46 µM | inactive | inactive | inactive | – | – | – | – | –
13 | N#Cc1cccc(NC(=O)N2CCCC3(CCN(C(=O)c4ccncc4)CC3)C2)c1 | > 11.4 µM | -9.49% | – | 1.51% | > 46 µM | inactive | inactive | inactive | – | – | – | – | -1.72%
